A selection: hits, their analogues and other compounds. The true share with any hit is near 7.3%.
SMN2 splice up: SMN2 splice variant enhancement; HEK293 SMN2-luciferase splicing reporter, luminescence, 30-36 h; Potency, µM (series often up to 46.1 µM), inactives show at the highest dose activity change, positive = activation, most hits filed as activators; actives 2.8% (n = 210,000); also: % of control where 0% means no effect; nearly all actives have a fitted effect of over 55% in size
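HEK293 cells carry an SMN2 minigene-luciferase reporter in which exon 7 inclusion puts luciferase in frame. Cells were seeded at 2000 cells/well, attached for 10-12 hours, then exposed to compounds for 30-36 hours at 37C before ONE-Glo luminescence.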
NPC1 prom act: activators of NPC1 promoter | Huh7 NPC1 promoter luciferase reporter, 24 h | Potency, µM (series often up to 9.22 µM), for the others: at the top dose activation, actives largely listed as activators | actives 2.4% (n = 320,000) | AID 485313; also: % of control where 0% means no effect; nearly all actives have a fitted effect of over 60% in size
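In 1536-well qHTS, Huh7 cells harboring an NPC1 promoter–luciferase construct received compound for 24 h; activation was quantified by luminescence following luciferase reagent addition.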
Rab9 promoter act: Rab9 promoter activation | Huh7 Rab9 promoter-luciferase reporter, luminescence, 24 h | Potency, µM (titrated, usually from 9.22 µM), for inactives: at the highest dose activation, negative = inhibition, hits mostly activators | actives 2.8% (n = 320,000); also: % of control where 0% means no effect; nearly all actives have a fitted effect of over 60% in size
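Huh7 cells stably carrying a Rab9 promoter-luciferase reporter, 1500 cells per well in OP-MEM I with 10% FBS, treated with compound 24 hours at 37C. Luciferase activity read by luminescence after 10 minutes with Amplite reagent.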
FLuc modulator: firefly luciferase modulation, counter-screen for miR-21 project; AID 588342; P08659; Potency, µM (top dose mostly 57.5 µM), for inactives: at the highest dose activity change, negative = inhibition, usual class: inhibitors; actives 6.9% (n = 360,000); purified FLuc, Km substrates, luminescence inhibition;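 also: plate controls were vehicle for no effect and reference inhibitor for full effect; nearly all actives have a fitted effect of over 55% in size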
Target sequence (P08659 whole entry, looked up): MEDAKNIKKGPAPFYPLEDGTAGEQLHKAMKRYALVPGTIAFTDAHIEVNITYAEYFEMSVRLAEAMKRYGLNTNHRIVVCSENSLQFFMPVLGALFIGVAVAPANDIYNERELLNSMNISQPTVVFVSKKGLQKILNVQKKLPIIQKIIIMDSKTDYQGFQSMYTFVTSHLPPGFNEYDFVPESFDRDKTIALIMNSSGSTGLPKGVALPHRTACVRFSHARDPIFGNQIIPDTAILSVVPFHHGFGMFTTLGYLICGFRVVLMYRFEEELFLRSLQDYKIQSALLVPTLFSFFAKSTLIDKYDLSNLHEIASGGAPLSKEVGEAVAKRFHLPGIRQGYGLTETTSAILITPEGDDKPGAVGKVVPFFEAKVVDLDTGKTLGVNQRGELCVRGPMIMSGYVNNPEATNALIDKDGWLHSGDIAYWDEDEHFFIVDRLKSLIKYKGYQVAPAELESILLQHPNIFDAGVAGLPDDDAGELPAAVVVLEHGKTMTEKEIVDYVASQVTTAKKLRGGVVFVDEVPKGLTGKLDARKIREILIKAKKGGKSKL
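Biochemical qHTS of compounds, final roughly 60 µM downward over six points, against 10 nM purified firefly luciferase using Km concentrations of substrates (10 uM D-luciferin, 10 uM ATP) in Tris acetate pH 7.5 buffer; luminescence output.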
uPA surface inh: inhibitors of cell surface uPA generation. cell surface uPA generation assay, qHTS. Potency, µM (highest dose often 38.3 µM), without a hit: at the highest dose activity change, negative = inhibition, hits mostly inhibitors. actives 0.31% (n = 330,000). AID 540303; active = well fitted inhibition curve with a large enough effect; inconclusive = small, poorly fitted or top-dose-only effect; inactive = no such curve, though single readings can be large or run the other way; tested in mouse RAW 264.7 cells; also: % is scaled to controls: 0 for no effect and ±100 for the full control effect; nearly all actives have a fitted effect of over 55% in size
ELG1 genotoxic: genotoxicity induction in ELG1-luciferase HEK293T cells; Potency, µM (series often up to 46 µM), for the others: top-dose activity change, positive = activation, usual class: activators; actives 1.3% (n = 330,000); AID 504466; HEK293T ELG1-luciferase reporter, luminescence, 16 h; also: % of control where 0% means no effect; nearly all actives have a fitted effect of over 60% in size
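16 hr compound incubation (37 °C, 5% CO2) of HEK293T cells carrying luciferase-tagged ELG1; luciferase then measured by ONE-Glo luminescence after 30 min at RT.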
An asterisk follows results filed as active; ? = inconclusive; · = no result shown; [ ] = another dose, or the depositor's remark. Unless noted, calls follow the shape of the dose curve; as a rule, active = well fitted curve in the direction sought with a large enough effect; inconclusive = small, poorly fitted or top-dose-only effect, or another doubt; inactive = no such curve, though single readings can be large; an effect the other way counts as inactive or inconclusive. Potency is read from the fitted curve at half-maximal effect.

SMILES	SMN2 splice up	NPC1 prom act	Rab9 promoter act	FLuc modulator	uPA surface inh	ELG1 genotoxic
CC(C)c1ccc(/C=N/NC(=O)c2nnn(-c3nonc3N)c2CSC2=NCCS2)cc1	-5%	0%	-5%	-15%	-9%	-6%
NC(=S)N/N=C/c1c[nH]c2ccc(OCc3ccccc3)cc12	·	-2%	0%	21µM*	-6%	-7%
NC1=NN=C(c2ccc3c(c2)OCCO3)CS1	2.5µM*	1µM*	0.56µM*	5.4µM*	-10%	-9%
CCc1ccc(NC(=O)c2ccc3c(O)c(S(=O)(=O)c4ccccc4)c(=O)[nH]c3c2)cc1	·	·	·	4.3µM*	·	·
O=C(C[n+]1ccccc1)Nc1c(Cl)cc(Cl)cc1Cl	·	6%	?	?	3%	3%
CC(C(=O)N1CCOCC1)n1cc([N+](=O)[O-])cn1 (centres undefined)	19%	-3%	0%	6%	7%	18%
COc1cc(SC)ccc1C(=O)Nc1ccc2c(c1)CCC2	·	4µM*	4µM*	2.1µM*	-10%	?
CCOc1ccc(NC(=O)c2c(NCc3cccnc3)sc3c2CCC(C)C3)cc1 (centres undefined)	·	·	·	-20%	·	·
Cc1ccc(-n2ncc(C(=O)NC3CC3)c2C2CCN(C(=O)OC(C)(C)C)CC2)cc1	·	2%	-6%	5%	34%	1%
Cc1ccc(OCC(=O)O/N=C(\N)c2ccccn2)cc1	13µM*	4µM*	2.5µM*	13µM*	·	?
Cc1ccc(OCCOc2cccc(Br)c2)c([N+](=O)[O-])n1	18µM*	?	?	?	-17%	?
COc1cc(C(=O)Nc2ccc(N(C)C)cc2)cc(OC)c1OC	·	4%	24%	3µM*	-28%	?
COC(=O)c1ccc(NC(=O)c2ccc(CN3CCOCC3)cc2)cc1	-85%	-5%	-25%	?	-10%	0%
COc1ccccc1Nc1nc2ccccc2n1C	11µM*	?	2.8µM*	15µM*	?	?
O=C(c1ccc2c(c1)CCN2S(=O)(=O)c1ccc(Cl)cc1)N1CCN(c2ccccc2)CC1	-9%	·	·	-7%	·	·
C/C(=N\NC(=O)CNC(=O)C1COc2ccccc2O1)c1ccco1 (centres undefined)	·	-5%	-2%	5%	7%	-2%
NC(=O)c1cc(-c2ccccc2)nc2ccc(Br)cc12	·	2%	2%	5%	-8%	6%
CCCCn1c(=O)c2oc3ccccc3c2n(CC(=O)Nc2cccc(Cl)c2C)c1=O	·	·	·	-5%	·	·
COc1ccc(CCNC(=O)CCCCCn2c(=O)[nH]c3cc(OC)c(OC)cc3c2=O)cc1OC	0%	·	·	0%	·	·
C=CCOC(=O)C1(C(NC(=O)OC)c2ccccc2)C(=O)Cc2ccccc21 (centres undefined)	3%	·	·	·	·	·
COc1ccc(Cl)cc1C(=O)Nc1nc2ccccc2[nH]1	·	?	?	0.085µM*	-15%	?
O=C(O)c1ccc(NCc2nc3ccccc3n2Cc2ccccc2)cc1	·	0%	2%	-4%	-1%	2%
O=C(Nc1nccs1)c1ccc(CSc2ccccc2)o1	·	3.2µM*	2µM*	5.4µM*	?	16%
O=C(ON=C1CCSCC1)c1ccccc1	·	·	·	·	-8%	·
Cc1ccc(N(CC(=O)Nc2ccc(Br)cc2)S(=O)(=O)c2cccs2)cc1	1%	·	·	-2%	·	·
SMILES	SMN2 splice up	NPC1 prom act	Rab9 promoter act	FLuc modulator	uPA surface inh	ELG1 genotoxic
CCCc1nc2ccc(NC(C)=O)cc2c(=O)n1Cc1ccc(Cl)cc1	5%	3.5µM*	?	?	-3%	?
Cc1cc(C)cc(NC(=O)c2ccc3nc[nH]c3c2)c1	-4%	11%	13%	6.7µM*	12%	10%
Cc1cc(NC(=O)c2ccccc2)sc1C	11µM*	·	·	3.4µM*	-10%	·
Cc1ccccc1Nc1cc(C)c2c(O)cccc2n1	-6%	-1%	-10%	19µM*	-4%	0%
Cc1cc(C(=O)COC(=O)c2ccc[nH]c2=O)c(C)n1-c1ccccc1F	·	0.32µM*	0.4µM*	1.5µM*	2.8µM*	?
C/C(=N\NC(=O)CC#N)c1cc2ccccc2oc1=O	·	-2%	-8%	6%	-9%	-2%
O=C(c1ccco1)N1CCN(Cc2ccc(Cl)cc2)CC1	4%	0%	-1%	6%	14%	-2%
CC(=O)Nc1ccccc1OCC(=O)c1cc(C)n(Cc2cccs2)c1C	-109%	-17%	-22%	?	-6%	10µM*
CCOC(=O)c1c(C)oc2nc(C)nc(NCC3CCN(Cc4ccc(F)cc4)CC3)c12	·	·	·	-8%	·	·
O=C(NCc1ccccc1)c1ccc2c(=O)[nH]c3c(C(=O)NCC4CCCO4)sc(=S)n3c2c1 (centres undefined)	18%	-4%	5%	27µM*	-3%	-5%
COc1ccc(C(CC(=O)Nc2nccs2)n2cccc2)cc1 (centres undefined)	10µM*	2.8µM*	3.2µM*	6µM*	-6%	12%
Clc1c(CSc2nc3ccccc3o2)nc2ccccn12	14µM*	1.6µM*	2µM*	1.9µM*	11%	2.6µM*
CC(=O)Nc1cccc(-c2nc(-c3ccccc3)no2)c1	·	·	·	2.4µM*	·	·
CN(C)c1ccc(/C=C/c2cc[n+](C)cc2)cc1	-77%	-25%	-20%	-16%	-10%	-5%
CC1(C)C2CCC1(C)C1(C2)NC(=O)c2ccccc2O1 (centres undefined)	-9%	-4%	-7%	-1%	-1%	-1%
Cc1ccc(C(=O)/C=C/NNC(=O)c2ccccc2O)cc1	·	10%	7%	27µM*	?	-5%
Cc1cc(C)nc(N(C#N)CC(=O)c2ccccc2)n1	·	1%	-1%	21µM*	-28%	-2%
O=C(COc1ccc(Cl)cc1)NNC(=O)c1cccnc1	-13%	1%	-2%	-6%	-1%	0%
O=C(NCCSc1ccccc1)c1ccc(CN2CCOCC2)cc1	·	2µM*	2µM*	12µM*	12%	?
O=C1CCC/C1=C/Nc1ccc(Cl)cc1	3%	1%	22%	-17%	-10%	11%
N#CNC(N)=Nc1ccc(Cl)cc1	-14%[9.22 µM]	·	·	·	·	·
CCc1ccc(C2c3c(oc4ccc(F)cc4c3=O)C(=O)N2c2nc(C)c(C(=O)OC)s2)cc1 (centres undefined)	4%	·	·	0%	·	·
